Screening data as filed in PubChem BioAssay.
MARV entry inh – inhibitors of Marburg virus binding or cell entry | Marburg virus pseudotyped entry inhibition, cell reporter | Potency, µM (doses to about 37.8 µM), actives largely listed as inhibitors | 300,000 compounds, 1.8% hits | AID 540276; calls by dose curve; tested in HEK293 cells
AMA1 RON2 block – disrupts binding of P. falciparum AMA1 to RON2 | AlphaScreen AMA1-biotinylated RON2 peptide binding | Potency, µM (top dose mostly 58.2 µM), actives largely listed as inhibitors | 360,000 compounds, 0.2% hits | AID 720542; also: nearly all actives have a fitted effect of over 45% in size
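AMA1 (3D7) with his tag at 25 nM final met compounds first, then biotinylated RON2 peptide at 25 nM; detection used donor plus acceptor beads, 10 µg/mL apiece, read by AlphaScreen after 30 min at room temperature.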
AmpC inh no detg – blocks E. coli AmpC beta-lactamase in detergent-free assay. Potency, µM (highest dose often 57.1 µM), hits mostly inhibitors. AmpC nitrocefin hydrolysis, absorbance 480 nm, 0.0001% Triton. P00811. 330,000 compounds, 0.52% hits; also: nearly all actives have a fitted effect of over 20% in size
Target sequence (P00811 whole entry, looked up): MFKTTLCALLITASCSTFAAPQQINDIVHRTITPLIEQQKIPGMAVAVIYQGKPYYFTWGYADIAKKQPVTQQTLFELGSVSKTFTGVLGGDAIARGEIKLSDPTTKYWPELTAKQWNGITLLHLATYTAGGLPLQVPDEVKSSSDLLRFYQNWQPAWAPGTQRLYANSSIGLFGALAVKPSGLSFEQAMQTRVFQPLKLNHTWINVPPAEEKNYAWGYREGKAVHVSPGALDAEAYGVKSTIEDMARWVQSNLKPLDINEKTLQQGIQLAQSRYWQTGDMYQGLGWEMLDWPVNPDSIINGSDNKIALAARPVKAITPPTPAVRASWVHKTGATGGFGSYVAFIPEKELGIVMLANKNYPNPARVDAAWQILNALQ
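20 mM phosphate pH 7.0 + 0.01% (detergent screen) or 0.0001% Triton X-100; 5.3 nM AmpC reagent; cpd preinc 15 min RT; nitrocefin (800 uM stock) to start; A480 q20 s × 4 min; Activity was normalised to no-enzyme and no-compound control wells.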
LASV entry inh – blocks Lassa virus binding to or entry into cells. Lassa virus pseudotype entry inhibition, cell reporter. Potency, µM (titrated, usually from 37.9 µM), actives largely listed as inhibitors. 300,000 compounds, 1.2% hits. AID 540256; calls by dose curve; tested in HEK293 cells; also: nearly all actives have a fitted effect of over 50% in size
AmpC detergent – inhibitors of E. coli AmpC beta-lactamase with detergent | P00811 | AmpC hydrolysis of nitrocefin, absorbance 480 nm, 0.01% Triton | Potency, µM (series often up to 114 µM), actives largely listed as inhibitors | 370,000 compounds, 0.041% hits | AID 485294; also: nearly all actives have a fitted effect of over 25% in size
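AmpC (5.3 nM in the dispensed reagent) in 20 mM phosphate pH 7.0 with 0.01% (detergent screen) or 0.0001% Triton X-100 was preincubated with compounds for 15 min at room temperature. Nitrocefin was then added from an 800 uM solution, and hydrolysis was followed at 480 nm.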
Large screens that a line does not name were inactive. Compounds with a hit are over-represented: about 2.3% of the library has one in this group of screens. Unless noted, calls follow the shape of the dose curve; as a rule, active = well fitted curve in the direction sought with a large enough effect; inconclusive = small, poorly fitted or top-dose-only effect, or another doubt; inactive = no such curve, though single readings can be large; an effect the other way counts as inactive or inconclusive.

C[C@H]1Cc2c(COc3ccccc3)nc3c(c2CO1)CN(C(=O)c1cccnc1)CC3	LASV entry inh inconclusive (no result: AMA1 RON2 block, AmpC inh no detg, AmpC detergent)
Cc1[nH]c2ccc(C(=O)OC(C)C(=O)N(C)C3CCCCC3)cc2c1C (configuration not stated)	LASV entry inh inconclusive, AmpC detergent inconclusive
Cc1cc(C)c2c(=O)cc(C(=O)Nc3sc4c(c3C(=O)NCc3ccccc3)CCCC4)oc2c1	none (no result: AMA1 RON2 block, AmpC inh no detg)
Cc1cc(N/N=C/c2ccccc2)nc(NCc2ccccc2)n1	MARV entry inh inconclusive, LASV entry inh inconclusive
Cc1ccc(C)c(N2CCN(C(=O)c3cccn4c(=O)c5sccc5nc34)CC2)c1	MARV entry inh 12.6µM, LASV entry inh inconclusive
COC(=O)c1ccccc1-c1ccc(/C=N/NC(=O)c2cc3ccccc3o2)o1	AmpC detergent inconclusive
Cc1ccc(C(=O)N2CCN(C3c4cccc5cccc(c45)C3NS(=O)(=O)c3ccccc3)CC2)cc1 (configuration not stated)	MARV entry inh 11µM, LASV entry inh 13µM
Fc1ccc(-c2csc3ncnc(N4CCN(c5ccccc5)CC4)c23)cc1	MARV entry inh inconclusive, LASV entry inh inconclusive
CSc1ncc(CN2CCCCC2C(=O)Nc2ccc(Oc3ccccc3)nc2)cn1 (configuration not stated)	MARV entry inh 5.6µM
COc1ccc(NS(=O)(=O)c2cc(C(=O)N3CCN(C(C)=O)CC3)ccc2Cl)cc1	none
COc1ccc(CN2CCN(c3ncnc4scc(-c5ccc(F)cc5)c34)CC2)cc1	MARV entry inh 13µM, LASV entry inh inconclusive
CCc1ccc(CCC(=O)Nc2sc(C)c(C)c2C(=O)OC)o1	AMA1 RON2 block 26.7µM, LASV entry inh inconclusive
Cc1ccc(N(CC2=NCCN2)c2cccc(O)c2)cc1	MARV entry inh 23µM, LASV entry inh inconclusive, AmpC detergent inconclusive
CCCCCCn1c(SCCCC)nc2c1c(=O)[nH]c(=O)n2C	none
COc1cccc(/C=N/NC(=O)c2ccc(=O)n(C)c2)c1OC	none
COC(=O)c1ccc2c(=O)n(C3CCCCC3)c(SCC#N)nc2c1	MARV entry inh 0.015µM, LASV entry inh inconclusive
CCN=c1scc(-c2ccc3c(c2)NC(=O)CO3)n1N=C1CCCC1	MARV entry inh 3.98µM, LASV entry inh inconclusive
CC1Oc2cc3c(-c4c(O)cc(O)c5c(O)c6c(cc45)OC(C)C(C)C6=O)c(O)cc(O)c3c(O)c2C(=O)C1C (configuration not stated)	AmpC inh no detg 22µM, AmpC detergent inconclusive (no result: MARV entry inh, LASV entry inh)
COc1ccc(CCN(C)Cc2ccc(OC)c(OCc3ccccc3)c2)cc1OC	MARV entry inh 18.3µM
C#CCCCO/N=C1\C[C@@H](O)[C@@H](O)[C@@H]2[C@@H]3C(=O)N(C4CCCCC4)C(=O)[C@@H]3CC[C@@H]12	none (no result: AMA1 RON2 block, AmpC inh no detg, LASV entry inh, AmpC detergent)
NS(=O)(=O)c1ccc(CCNC(=O)CNCCc2ccccc2)cc1	AMA1 RON2 block 40µM
CN(C)c1ccc(C(CNC(=O)c2c(F)cccc2Cl)N2CCOCC2)cc1 (configuration not stated)	none (no result: MARV entry inh, AMA1 RON2 block, AmpC inh no detg)
c1csc(-c2nc(NCC3CCCO3)c3ccccc3n2)c1 (configuration not stated)	MARV entry inh 10µM
CCOC(=O)NN=C1C[C@@H](O)[C@@H](O)[C@@H]2[C@H]3C(=O)N(CC)C(=O)[C@@H]3CC[C@@H]12	LASV entry inh inconclusive (no result: AMA1 RON2 block, AmpC inh no detg, AmpC detergent)
Cc1ccccc1Nc1n[nH]c(=S)s1	none (no result: MARV entry inh, AmpC inh no detg, LASV entry inh, AmpC detergent)
CCCCC(=O)NC(c1ccc(N(C)C)cc1)c1ccc2cccnc2c1O (configuration not stated)	MARV entry inh inconclusive, LASV entry inh inconclusive
CC(=O)c1ccc(N2CCN(S(=O)(=O)c3ccc4c(c3)CC(C)N4C(=O)C3CCC3)CC2)cc1 (configuration not stated)	LASV entry inh inconclusive (no result: MARV entry inh, AMA1 RON2 block, AmpC inh no detg)
CCCOc1ccccc1-c1nc(SCC(=O)c2ccccc2)n[nH]1	none (no result: AMA1 RON2 block, AmpC inh no detg)
O=C(NCCN1CCCCC1)c1ccc(Cn2c(SCc3cccc(F)c3)nc3cccnc32)cc1	MARV entry inh 4.5µM (no result: AMA1 RON2 block, AmpC inh no detg, LASV entry inh)
Cc1[nH]c2ccc(C(=O)OC(C)C(=O)N(C)c3ccccc3)cc2c1C (configuration not stated)	LASV entry inh 5µM
Cc1cc(Sc2ncnc(N)c2[N+](=O)[O-])ncn1	MARV entry inh inconclusive, LASV entry inh 11.2µM
CC(C)(C)c1ccc(C(=O)Nc2nnc(Cc3c[nH]c4ccccc34)s2)cc1	AmpC inh no detg 11µM, LASV entry inh inconclusive
Cc1ccc(-c2nc(CS(=O)CC(=O)NCCCN3CCN(Cc4ccccc4)CC3)c(C)o2)cc1 (configuration not stated)	MARV entry inh 11µM, LASV entry inh inconclusive
Cc1ccc2ncccc2c1	none (no result: MARV entry inh, LASV entry inh)
CN(CCNC(=O)c1ccc(/C=N\O)nc1)Cc1ccccc1	none (no result: AMA1 RON2 block, AmpC inh no detg, LASV entry inh, AmpC detergent)
C=CCC12OC3(OC)CC1[C@H](C)[C@@H](c1ccccc1)C2[C@]3(O)CC=C (some centres not stated)	none (no result: AMA1 RON2 block, AmpC inh no detg, LASV entry inh, AmpC detergent)
O=C(Cn1cc2c(n1)CCCC2)NCCCN1CCCC1	none (no result: MARV entry inh, LASV entry inh)
CC1CCCCN1C(=O)Cn1c(=O)n(-c2ccc(Cl)cc2)c(=O)c2c3c(sc21)CCC3 (configuration not stated)	MARV entry inh inconclusive (no result: AMA1 RON2 block, AmpC inh no detg)
COc1ccc(/C=C2/C(=O)N(Cc3ccccc3)N=C2C)cc1	none
O=C(/C=C/Nc1ccc(F)cc1Br)c1ccccc1	MARV entry inh inconclusive, LASV entry inh 2µM
CCOc1ccc(C(=O)Nc2cc(-c3ccccc3)no2)cc1	MARV entry inh inconclusive (no result: AMA1 RON2 block, AmpC inh no detg)
CCCn1c(NCc2ccccc2NS(=O)(=O)c2ccc(C)cc2)nc2ccccc21	MARV entry inh 6.3µM, LASV entry inh inconclusive
CCOC(=O)C1(C(=O)O)NC(=O)CC1c1ccccc1 (configuration not stated)	MARV entry inh inconclusive, AmpC detergent inconclusive
C=CCc1ccccc1OCC(O)CNC1CCCC1 (configuration not stated)	none (no result: MARV entry inh, LASV entry inh)
Cc1ccc(-c2nc(CS(=O)(=O)CC(=O)N3CCCCCC3)c(C)o2)cc1	AmpC inh no detg 6.31µM (no result: MARV entry inh, LASV entry inh)
O=C(CSc1nc2c([nH]c3ccccc32)c(=O)n1-c1cccc(Cl)c1)N1CCc2ccccc21	none (no result: MARV entry inh, AMA1 RON2 block, AmpC inh no detg)
Oc1ccccc1Nc1nc(NCC2CCCO2)c2ccccc2n1 (configuration not stated)	MARV entry inh 14.6µM, LASV entry inh inconclusive
C[C@H](NC(=O)CSc1nnc(COc2ccccc2)o1)c1ccccc1	none (no result: AMA1 RON2 block, AmpC inh no detg, LASV entry inh, AmpC detergent)
O=C(C(c1ccccc1)c1ccccc1)N1CC[C@@]2(O)CCCC[C@H]2C1	MARV entry inh 5.6µM, AMA1 RON2 block inconclusive
